Sampled rows, rich in hits. Any-hit rate of the full collection: about 3.5%.
mHTT CaM bind = mutant huntingtin-calmodulin interaction inhibitors – biochemical, AlphaScreen, primary screen | actives 3.6% (n = 190,000) | inhibition, % at 15 µM | P42858 | AlphaScreen His-mHTT/GST-CaM binding, luminescence;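 note: 0% = both proteins with DMSO and 100% = one protein alone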
Target sequence (P42858 whole entry, looked up, stated change not applied): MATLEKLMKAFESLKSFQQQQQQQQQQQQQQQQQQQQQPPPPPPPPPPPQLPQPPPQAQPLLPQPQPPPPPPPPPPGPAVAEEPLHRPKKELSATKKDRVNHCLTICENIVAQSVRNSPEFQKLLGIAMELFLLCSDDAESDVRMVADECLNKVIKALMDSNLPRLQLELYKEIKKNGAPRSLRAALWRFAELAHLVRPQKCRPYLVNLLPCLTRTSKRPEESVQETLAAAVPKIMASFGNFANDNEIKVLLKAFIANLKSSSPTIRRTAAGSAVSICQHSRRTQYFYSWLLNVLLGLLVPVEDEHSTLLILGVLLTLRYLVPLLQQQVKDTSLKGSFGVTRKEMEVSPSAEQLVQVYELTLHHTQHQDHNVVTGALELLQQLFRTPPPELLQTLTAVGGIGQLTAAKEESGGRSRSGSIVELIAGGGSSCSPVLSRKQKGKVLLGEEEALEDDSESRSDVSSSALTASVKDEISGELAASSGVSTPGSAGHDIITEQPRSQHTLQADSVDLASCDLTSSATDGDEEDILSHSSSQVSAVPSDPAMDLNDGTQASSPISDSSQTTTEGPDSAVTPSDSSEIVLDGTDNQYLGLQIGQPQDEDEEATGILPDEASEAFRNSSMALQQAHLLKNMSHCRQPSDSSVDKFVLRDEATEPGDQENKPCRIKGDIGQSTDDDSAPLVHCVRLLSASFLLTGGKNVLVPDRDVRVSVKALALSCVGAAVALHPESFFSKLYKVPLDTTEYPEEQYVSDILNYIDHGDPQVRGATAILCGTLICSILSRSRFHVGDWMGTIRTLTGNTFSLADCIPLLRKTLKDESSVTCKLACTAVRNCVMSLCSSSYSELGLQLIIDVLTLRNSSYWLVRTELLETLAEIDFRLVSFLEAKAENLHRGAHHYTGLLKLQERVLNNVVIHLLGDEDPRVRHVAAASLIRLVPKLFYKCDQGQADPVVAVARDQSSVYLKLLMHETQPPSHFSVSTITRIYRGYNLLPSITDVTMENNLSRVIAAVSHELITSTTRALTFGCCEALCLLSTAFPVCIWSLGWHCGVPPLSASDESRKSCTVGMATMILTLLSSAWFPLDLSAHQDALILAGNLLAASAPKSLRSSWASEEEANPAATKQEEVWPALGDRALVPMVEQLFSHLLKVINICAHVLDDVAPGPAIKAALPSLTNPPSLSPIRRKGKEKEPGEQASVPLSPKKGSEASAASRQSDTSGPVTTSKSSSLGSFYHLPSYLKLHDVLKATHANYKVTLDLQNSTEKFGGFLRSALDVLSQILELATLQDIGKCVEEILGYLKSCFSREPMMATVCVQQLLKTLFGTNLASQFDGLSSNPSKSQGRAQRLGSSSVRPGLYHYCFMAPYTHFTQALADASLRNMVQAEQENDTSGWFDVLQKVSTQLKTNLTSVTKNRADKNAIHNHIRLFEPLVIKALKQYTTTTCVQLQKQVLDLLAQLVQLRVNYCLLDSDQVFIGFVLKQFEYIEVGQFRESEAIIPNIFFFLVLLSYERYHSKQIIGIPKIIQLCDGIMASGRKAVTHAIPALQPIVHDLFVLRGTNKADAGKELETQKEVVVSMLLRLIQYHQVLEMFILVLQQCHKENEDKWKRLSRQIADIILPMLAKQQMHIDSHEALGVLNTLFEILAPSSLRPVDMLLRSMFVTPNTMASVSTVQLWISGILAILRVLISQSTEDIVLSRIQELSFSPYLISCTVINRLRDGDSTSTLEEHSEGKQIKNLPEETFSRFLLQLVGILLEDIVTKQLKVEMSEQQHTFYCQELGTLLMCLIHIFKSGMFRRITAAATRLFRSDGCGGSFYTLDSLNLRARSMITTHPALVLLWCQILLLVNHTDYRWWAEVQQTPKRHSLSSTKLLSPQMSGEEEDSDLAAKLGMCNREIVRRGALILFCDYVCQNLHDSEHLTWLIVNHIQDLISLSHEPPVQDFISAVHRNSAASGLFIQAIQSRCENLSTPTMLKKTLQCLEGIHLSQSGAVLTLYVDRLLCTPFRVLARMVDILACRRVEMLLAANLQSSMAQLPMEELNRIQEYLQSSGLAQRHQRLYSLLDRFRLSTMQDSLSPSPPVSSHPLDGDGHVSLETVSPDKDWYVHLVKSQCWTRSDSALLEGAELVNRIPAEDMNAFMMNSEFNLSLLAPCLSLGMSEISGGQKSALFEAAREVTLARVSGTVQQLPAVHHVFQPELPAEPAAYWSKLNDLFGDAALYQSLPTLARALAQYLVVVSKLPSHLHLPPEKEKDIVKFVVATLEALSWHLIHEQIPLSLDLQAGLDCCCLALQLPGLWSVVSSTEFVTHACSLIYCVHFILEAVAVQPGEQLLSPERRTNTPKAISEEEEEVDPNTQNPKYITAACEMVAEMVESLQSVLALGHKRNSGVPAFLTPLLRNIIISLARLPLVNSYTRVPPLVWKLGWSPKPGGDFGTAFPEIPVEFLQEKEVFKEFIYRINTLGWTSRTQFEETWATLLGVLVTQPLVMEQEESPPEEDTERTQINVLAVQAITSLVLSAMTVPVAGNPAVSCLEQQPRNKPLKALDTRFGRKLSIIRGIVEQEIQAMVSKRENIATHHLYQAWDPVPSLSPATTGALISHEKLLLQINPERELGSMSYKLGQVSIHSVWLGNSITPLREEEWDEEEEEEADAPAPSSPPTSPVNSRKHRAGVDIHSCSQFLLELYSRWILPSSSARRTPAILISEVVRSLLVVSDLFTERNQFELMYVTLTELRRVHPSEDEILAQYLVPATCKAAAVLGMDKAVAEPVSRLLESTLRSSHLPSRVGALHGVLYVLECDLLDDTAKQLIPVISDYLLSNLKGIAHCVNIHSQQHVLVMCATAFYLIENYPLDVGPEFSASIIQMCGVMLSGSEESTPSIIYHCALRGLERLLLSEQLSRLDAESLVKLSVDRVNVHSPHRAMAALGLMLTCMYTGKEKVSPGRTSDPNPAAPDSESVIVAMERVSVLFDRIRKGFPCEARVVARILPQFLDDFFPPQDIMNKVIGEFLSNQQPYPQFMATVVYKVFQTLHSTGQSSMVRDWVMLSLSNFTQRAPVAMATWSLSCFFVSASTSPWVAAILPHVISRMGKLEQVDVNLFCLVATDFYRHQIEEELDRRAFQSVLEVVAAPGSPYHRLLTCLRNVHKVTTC
Pf apPOL block = Pf-apPOL inhibitors, biochemical, fluorescence; Recombinant Pf-apPOL, molecular beacon fluorescence, 1.5 h; inhibition, % at 10 µM; actives 0.25% (n = 210,000); AID 1794808, 2022
Active calls of the source: *; i = inactive; . = not tested or not shown. Cut-off read from the data, not from the text of the source: active = inhibition above about 50%; inactive = the rest.

SMILES	mHTT CaM bind	Pf apPOL block
O=C(O)c1ccc2c(c1)ncn2-c1ccc(Cl)c(C(F)(F)F)c1	7	-2
Brc1ccc(-c2ccc(CNCc3ccco3)o2)cc1	92*	-9
COCCn1cc2c3c(cccc31)CN(C(=O)NCc1ccc(OC)cc1)CC2	9	2
CC(C)NC(=O)C1CCCCN1C(=O)c1cc(-c2ccc(F)cc2)on1 (stereo unspecified)	-11	-1
Cc1ccc(-c2n[nH]c(=O)c3ccccc23)cc1S(=O)(=O)NCc1ccccc1	5	1
Cc1nnc(-c2ccccn2)[nH]c1=O	.	-137
CCOc1cc2c(cc1OCC)C1C(C(=O)Nc3cc(C)ccn3)c3ccccc3C(=O)N1CC2 (stereo unspecified)	51*	-3
C[C@@H]1C(c2cccc(Cl)c2)=NN(c2ccccc2)[C@H]1C(=O)N1CCOC1=O	-24	-6
COc1cccc(CCC(=O)Nc2n[nH]c(C)c2-c2ccccc2)c1	-3	0
Cc1ccc(C)c(NC(=O)c2csc(-c3ccc(C)n3C)n2)c1	1	-4
CCC(=O)Nc1c(-c2cccc(OC)c2)n[nH]c1CC	91*	70*
Clc1cc2cccnc2c2ncccc12	100*	.
COc1cccc(C2CC(c3ccc(Cl)cc3)=NC(C(C)C)N2)c1O (stereo unspecified)	18	-5
COc1c(C(C)C)cc(NC(C)=O)cc1C(C)C	-1	-3
CCCCC[C@H](C)N1C[C@@H](COCc2ccccc2)Oc2cc(N3CC[C@@H](O)C3)ccc2S1(=O)=O	74*	-7
O=C(NC(Nc1cccc(Cl)c1)C(=O)c1ccccc1)c1cccs1 (stereo unspecified)	67*	27
NS(=O)(=O)c1ccc(N=Cc2ccc([N+](=O)[O-])cc2)cc1	4	0
CCC(NS(=O)(=O)c1ccc(Cl)c([N+](=O)[O-])c1)C12CC3CC(CC(C3)C1)C2 (stereo unspecified)	99*	-4
O=C1c2ccccc2C(=O)N1Cn1cc(-c2cccc(C(F)(F)F)c2)nn1	-3	2
O=S(=O)(Cc1nc(-c2ccc(Br)cc2)no1)c1ccc(F)cc1	-26	-6
CC(C)N1C(=O)C(C)(C(=O)Nc2cccc(Cl)c2)Oc2cccnc21 (stereo unspecified)	-7	-1
Cn1cc(C(=O)Nc2ccc(N3CCOCC3)cc2)c2cccnc21	5	0
COc1cc(/C=C2\C(=O)NC(=O)N(c3ccc(C)cc3)C2=O)cc([N+](=O)[O-])c1O	3	5
O=[N+]([O-])c1ccc(N2CCN(c3ccccc3)CC2)c2ncccc12	15	-8
O=[N+]([O-])c1ccc(-c2csc(Nc3ccc(Oc4ccccc4)cc3)n2)cc1	60*	-2
SMILES	mHTT CaM bind	Pf apPOL block
COC(=O)c1cccc(NC(=O)N2CC3CCCN3c3ccccc32)c1 (stereo unspecified)	69*	-2
CC(=NN=C1NC(=O)C(CC(=O)O)S1)c1ccccc1Cl (stereo unspecified)	.	27
COc1ccccc1C1CC(c2ccccc2)Nc2nc(N)nn21 (stereo unspecified)	-8	-1
CN(C)c1ccc(/C=C/C=C2/SC(=Nc3ccccc3)NC2=O)cc1	43	0
Cc1ccc(-n2cnc3cc(C(=O)NCc4ccco4)ccc32)cc1Cl	79*	32
CC(=NOC(=O)c1ccccc1)c1sc2ccc(Cl)cc2c1C	.	-5
O=C(Nc1ccc2nsnc2c1)NC1CC1	0	-3
Cc1cc(C(=O)Nc2ccccc2)c(C)o1	5	-9
O=C(CCC1CCCN(C(=O)Nc2cccc(F)c2)C1)N1CCN(c2ccccc2)CC1 (stereo unspecified)	50*	-4
CC(C)CCNC(=O)C1(C)CCC(=O)N1CCCN1CCN(c2cccc(Cl)c2)CC1 (stereo unspecified)	22	1
CCCNc1nc(C(Cl)(Cl)Cl)nc2ccccc12	-74	-7
CSCCC(NS(=O)(=O)c1cc(C(F)(F)F)cc(C(F)(F)F)c1)C(=O)NNC(=O)c1cccs1 (stereo unspecified)	.	7
Cc1ccc(-n2nnc3c(SCC(=O)Nc4ccccc4C(F)(F)F)ncnc32)cc1	-4	-1
CCOc1ccccc1NC(=O)c1c(NCc2cccc(OC)c2OC)sc2c1CCC2	32	-17
COc1ccc(OCCCOc2ccccc2Cl)cc1	-89	-3
O=C(Nc1ccccc1)c1cccc(S(=O)(=O)N2CCC(=O)C3CCCCC32)c1 (stereo unspecified)	-3	-12
COc1ccc(-c2csc(/C(C#N)=C/c3ccc(OC)o3)n2)cc1	69*	-1
Fc1ccc(C2C3=C(Nc4ncnn42)c2ccccc2OC3c2cccc(F)c2)cc1 (stereo unspecified)	27	-5
O=C(Nc1ccc2c(c1)Cc1cc(NC(=O)c3ccco3)ccc1-2)c1ccco1	-1	-7
Cc1nc(C(=O)NCc2ccccn2)c(C)n1C1CCN(S(C)(=O)=O)CC1	4	-5
CCOc1ccc(-c2nc3s/c(=C\c4cc(Br)ccc4OC)c(=O)n3n2)cc1	-8	55*
Cc1ccc(C)c(C(=O)N2CCCC2COc2ccc(C(=O)NC3CC3)cc2)c1 (stereo unspecified)	8	6
CC(=O)N1CCC2(CC1)N=C(c1ccccc1O)CC(c1ccc(F)c(Cl)c1)N2 (stereo unspecified)	69*	-2
O=C(Nc1ccccc1F)c1ccc2nc(-c3ccco3)c(-c3ccco3)nc2c1	-1	3
COc1ccc(N=Cc2cc3c(cc2[N+](=O)[O-])OCO3)cc1OC	47	-2
SMILES	mHTT CaM bind	Pf apPOL block
Cc1ccc([C@H]2C[C@H](n3cc(C4CC4)nn3)[C@@H](O)CN2Cc2cccs2)cc1	80*	-3
O=C(Nc1ccc2c(c1)OCO2)c1ccccc1Cl	-5	-6
Clc1ccc(C2=CC(c3ccc(Br)cc3)n3nnnc3N2)s1 (stereo unspecified)	7	2
COc1ccc(C2=NN(c3nc4ccccc4s3)C(=O)/C2=C\N(C)C)cc1	73*	-1
CCOc1ccccc1/C=C1\C(=O)Nc2ccc(Br)cc21	63*	1
CN(Cc1ccccc1)C(=O)c1ccc(NC(=O)C2C3CC4OC(=O)C2C4C3)cc1 (stereo unspecified)	-5	-8
Cc1ccc2c(c1)NC(C)(C)c1ssc(=Nc3ccc(Cl)cc3Cl)c1-2	62*	.
Cc1ccc(S(=O)(=O)N2CCN(C3=NC=CN4CCN=C34)CC2)cc1Cl	34	-4
N#Cc1ccc(-c2ccccc2)[nH]c1=O	4	-8
CC1CCCCN1CC(O)COc1ccc(C23CC4CC(CC(C4)C2)C3)cc1 (stereo unspecified)	100*	0
CCN(CC)CCNC(=O)CN1C(=O)/C(=C/c2ccc(Cl)cc2)Sc2ccccc21	59*	4
O=C(c1ccsc1)N1CCN(c2ncnc3c2CCC3)CC1	-7	1
O=C(Cn1[nH]c2c(cnc3ccc(F)cc32)c1=O)Nc1ccc(F)cc1	4	-1
CS(=O)(=O)N(Cc1ccccc1Cl)c1ccc(C(N)=O)cc1	-5	-4
Cc1ccc(S(=O)(=O)N2CCC(=O)N([C@H](COCc3cccc(C(F)(F)F)c3)C(C)C)CC2)cc1	22	-10
COc1ccc(-c2ncnn2-c2cccc(Cl)c2C)cc1OC	4	-2

Screening results (PubChem)
